Compound activity from PubChem.
In the library only some 7.9% were active in any assay of this set; here they are far more common.
HCMV antiviral – human cytomegalovirus inhibition; HFF cells, HCMV-luciferase reporter, 72 h; active compounds read low; 410,000 tested, 4.5% active; AID 1259415; activity change, negative = inhibition, % at 57.5 µM; in the data active = activity change below about -60%; inconclusive = no clear call, values can overlap the other calls; inactive = above about -39%
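Compounds were evaluated in HFFs infected with an HCMV luciferase reporter virus (MOI 1 PFU/cell). Luciferase in lysates collected 72 h post infection served as the replication measure.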
FMDV antiviral – antivirals against foot and mouth disease virus | Potency, µM (series often up to 57.9 µM), without a hit: at the top dose activity change, negative = inhibition, most hits filed as inhibitors | AID 1159524 | 410,000 tested, 1.2% active | FMDV antiviral cell-based qHTS; calls by dose curve; tested in HEK293T cells; also: read-out not given here; potency is read from the fitted curve at half-maximal effect; nearly all actives have a fitted effect of over 45% in size
Lassa entry inh – inhibitors of Lassa virus binding or cell entry | Lassa virus pseudotype entry inhibition, cell reporter | AID 540256 | 300,000 tested, 1.2% active | Potency, µM (top dose mostly 37.9 µM), for the others: at the top dose activity change, negative = inhibition, hits mostly inhibitors; calls by dose curve; tested in HEK293 cells; also: potency is read from the fitted curve at half-maximal effect; nearly all actives have a fitted effect of over 50% in size
HCV inhibitor – blocks hepatitis C virus; Huh7.5.1 HCVcc-Cre infection, luciferase reporter, 44 h; Potency, µM (series often up to 41.8 µM), inactives show at the highest dose activity change, negative = inhibition, hits mostly inhibitors; 340,000 tested, 3.4% active; active = well fitted inhibition curve with a large enough effect; inconclusive = small, poorly fitted or top-dose-only effect, or another doubt; inactive = no such curve, though single readings can be large or run the other way; also: potency is read from the fitted curve at half-maximal effect
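1,000 cells/well; 4 h culture; + compound; + HCVcc-Cre (~0.5 moi); 44 h; luciferase substrate, RT 15 min; read 15 sec.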
MARV entry inh – blocks Marburg virus binding to or entry into cells; Marburg virus pseudotyped entry inhibition, cell reporter; Potency, µM (series often up to 37.8 µM), for the others: at the top dose activity change, negative = inhibition, most hits filed as inhibitors; 300,000 tested, 1.8% active; calls by dose curve; tested in HEK293 cells; also: potency is read from the fitted curve at half-maximal effect
Numbers without * were called inactive; ? = inconclusive; nt = no result given; [ ] = dose if it differs, or a comment. % is scaled to controls: 0 for no effect and ±100 for the full control effect.

SMILES	HCMV antiviral	FMDV antiviral	Lassa entry inh	HCV inhibitor	MARV entry inh
COc1ccc(NC(=O)c2ccco2)cc1NC(=O)c1ccco1	16.1	-15.3%	-1.8%	-21.6%	?
CCOc1ccc2nc(C)cc(Nc3cccc([N+](=O)[O-])c3)c2c1	-97.0*	-19.4%	?	?	?
COc1ccc(CCNc2oc(COc3ccccc3Cl)nc2C#N)cc1OC	19.1	20µM*	nt	?	nt
Nc1c(Cl)ncnc1NCc1cccnc1	-11.9	-22.9%	7.8%[46.1 µM]	-5.3%	-5.5%[46.1 µM]
Cc1c(C(=O)N/N=C/c2ccccc2)[nH]c2ccc(Cl)cc12	-70.3*	101.4%	nt	?	nt
CC(=O)n1cc(CO)c2ccccc21	15.3	-15.0%	nt	11.5%	nt
CNC(=O)COC(=O)c1cc(=O)[nH]c2ccccc12	-29.7	21.3%	0.6%	18.8%	13.4%
Cc1ccccc1OCC(=O)N/N=C/C=C/c1ccccc1	-4.2	-3.7%	6.3%	16.3%	2.5%
Cc1c(C(=O)N/N=C/c2cccc(O)c2)nnn1-c1nonc1N	?	-1.4%	nt	-20.1%	nt
Cc1cc(NCc2ccccc2)c2ccccc2n1	?	?	nt	11.2µM*	nt
O=S(=O)(c1ccccc1)[C@@]1(c2ccc(Br)cc2)C[C@@H]2ON=C(c3ccccc3)[C@@H]2C1	-17.4	-27.3%	nt	10µM*	nt
CC(C)(C)c1ccc(NC(=O)COC(=O)C2(C)CC2(Cl)Cl)cc1 (configuration not stated)	35.6	19.7%	nt	11.2µM*	nt
CC1CN=C(c2ccc(Cl)cc2)c2c3ccc(C(F)(F)F)cc3[n+]([O-])n21 (configuration not stated)	5.5	nt	nt	nt	nt
O=C1c2ccc(-c3nc4ccccc4o3)cc2C(=O)N1Cc1cccnc1	-25.4	nt	6.6%	7.1%	-0.2%
CCCS(=O)(=O)c1nc(S(=O)(=O)c2ccc(C)cc2)c(N2CCOCC2)s1	-62.6*	17.9%	0.2%	-3.0%	-0.2%
CC(C)CCNC(=O)c1ccc2c(c1)N(Cc1cccc(Cl)c1)C(=O)c1ccccc1S2	?	-19.1%	-9.8%[46.1 µM]	nt	nt
COc1ccc(Nc2nc(N3CCCC3)c3ccccc3n2)cc1	-6.9	?	?	10µM*	1.58µM*
Cc1nc2ccc(NC(=O)c3cc([N+](=O)[O-])cc([N+](=O)[O-])c3Cl)cc2s1	78.0	?	3.9%	25.1µM*	?
O=c1cnc2cnc(N3CCNCC3)nc2n1Cc1cccs1	nt	-0.8%	nt	nt	nt
Cc1ccc(C)c(S(=O)(=O)NCc2nc(N3CCCC3)c3cc(Cl)ccc3n2)c1	nt	-1.2%	nt	nt	nt
CO[C@H]1[C@H](NC(=O)C(C)C)c2ccccc2C12CCN(Cc1c(C)nn(C)c1Cl)CC2	nt	8.7%	nt	nt	nt
COc1cccc(NC(=O)c2nn(-c3ccc(C)cc3)c(=O)n(C)c2=O)c1	-0.3	-15.2%	4.7%[46.1 µM]	nt	nt
Cc1cc(C)c2nc(N3CCN(C)CC3)c(C#N)cc2c1	34.4	-4.5%	13.3%	-3.1%	?
CCCCCCCCCCCCCCCCC(C(=O)O)C(O)(CC(=O)O)C(=O)O (configuration not stated)	nt	nt	-0.5%	nt	?
Cc1cc(C)cc(N(C(=O)Cc2cccs2)C(C(=O)NC2CCCCC2)c2ccccn2)c1 (configuration not stated)	-18.6	25.3%	16.4%	-20.1%	-19.4%
Cc1nc(SCCC(=O)O)c2cc(-c3ccccc3)sc2n1	-36.4	?	?	-6.6%	3.98µM*
O=C(Nc1ccc(Cl)cc1)C1=Cc2cc(Cl)ccc2OC1	-24.0	?	8.2%	-26.6%	0.5%
Oc1ccc(Nc2nc(Cl)nc(NCc3ccco3)n2)cc1	29.6	0.0%	0.8%	?	5.1%
COc1cc(/C=C2\CC/C(=C\c3ccc(OCCO)c(OC)c3)C2=O)ccc1OCCO	?	35.5µM*	1.4%	?	?
